# Test results reported in PubChem BioAssay.
# Assays:
# [1] = inhibitors of PAF-induced NFkB signaling in CF airway cells, dose response, cell-based, uHTS hits, panel, cytotoxicity readout (AID 624344); conditions: CF bronchial epithelial cells, PAF-induced NFkB reporter inhibition, with PAF, run 1; at 79 µM (top of the series) unless noted
# [2] = as above; conditions: CF bronchial epithelial cells, PAF-induced NFkB reporter inhibition, with PAF, run 2; at 79 µM (top of the series) unless noted
compound,measurement,setting,value
Cc1nc(N)c(C#N)c(-c2cccnc2)c1-c1ccccc1,inhibition,[1],93.9%
same,inhibition,[2],80%
COc1cccc(-c2ccc3ncnc(NCc4cc(C)cs4)c3c2)c1,inhibition,[1],106%
same,inhibition,[2],116%
CCCNC(=O)COC(=O)c1ccccc1C(=O)c1ccc(Cl)c([N+](=O)[O-])c1,inhibition,[1],96.2%
same,inhibition,[2],99.9%
CC(=O)Nc1ccc(Nc2nc(-c3sc(NC(C)=O)nc3C)cs2)cc1,inhibition,[1],103%
same,inhibition,[2],110%
CCOC(=O)/C=c1/s/c(=C\c2c(OC)ccc3ccccc23)c(=O)n1CC(=O)NCC1CCCO1 (stereo not drawn),inhibition,[1],-195%
same,inhibition,[2],46.6% [at 39.5 µM]
O=S(=O)(c1ccc(Br)cc1)c1cnc2ccccc2n1,inhibition,[1],100%
same,inhibition,[2],106%
C=C(C)[C@@H]1CCC2(C(=O)O)CC[C@]3(C)[C@H](CC[C@@H]4[C@@]5(C)CCC(=O)C(C)(C)[C@@H]5CC[C@]43C)[C@@H]12 (stereo partly drawn),inhibition,[1],86.7%
same,inhibition,[2],102%
CC(=O)c1ccc(NC(=O)Nc2ccc3c(c2)N(C)C(=O)CS3)cc1,inhibition,[1],98.3%
same,inhibition,[2],106% [at 19.8 µM]
Cc1cnc(C=O)c2cccc([N+](=O)[O-])c12,inhibition,[1],110%
same,inhibition,[2],106%
C/C=C/COC(=O)c1[nH]c2c(c1C)C(=O)CC(c1ccco1)C2 (stereo not drawn),inhibition,[1],106%
same,inhibition,[2],92.9%
O=C(NCCc1ccccc1)c1coc(=O)c(Br)c1,inhibition,[1],84%
same,inhibition,[2],106% [at 39.5 µM]
COc1ccccc1Cn1c(=O)c2ccccc2n2c(Sc3ncnc4sccc34)nnc12,inhibition,[1],101%
same,inhibition,[2],113%
COc1ccc(-c2cc(=O)oc3cc(OC(=O)C4CCCCC4)c(Cl)cc23)cc1,inhibition,[1],117%
same,inhibition,[2],102%
CC1CCCCN1c1ncnc(N)c1[N+](=O)[O-] (stereo not drawn),inhibition,[1],113%
same,inhibition,[2],103%
CC(=O)OCCCNc1cc(Sc2ccc(Cl)cc2)c2nonc2c1[N+](=O)[O-],inhibition,[1],100%
same,inhibition,[2],113%
O=C(CC12CC3CC(CC(C3)C1)C2)Nc1nncs1,inhibition,[1],105%
same,inhibition,[2],100%
CS(=O)(=O)c1ccc2nc(NC(=O)Nc3cccc(Cl)c3)sc2c1,inhibition,[1],79.3%
same,inhibition,[2],83.9%
COc1ccc(-c2csc3ncnc(NCCN4CCOCC4)c23)cc1,inhibition,[1],112%
same,inhibition,[2],100%
O=[N+]([O-])c1cccc(NC(=S)Nc2nc(-c3ccccc3Cl)cs2)c1,inhibition,[1],108%
same,inhibition,[2],99.8%
COc1ccc(OC)c(-c2nnc3n2N=C(c2ccc(OC)c(OC4CCOC4)c2)CS3)c1 (stereo not drawn),inhibition,[1],103%
same,inhibition,[2],107%
O=S1(=O)CC=C(CSC(=S)NC2CCS(=O)(=O)C2)C1 (stereo not drawn),inhibition,[1],100%
same,inhibition,[2],110%
COc1cc2oc(=O)cc(-c3ccc(-c4ccc(N(C)C)cc4)cc3)c2c(OC)c1OC,inhibition,[1],54.9%
same,inhibition,[2],69.4%
Nc1ncnc2c1c(-c1ccc(Oc3ccccc3)cc1)cn2C1CCCC1,inhibition,[1],114%
same,inhibition,[2],94.1%
CC1=C(C(=O)OCc2ccc3c(c2)OCO3)C(c2cccc([N+](=O)[O-])c2)NC(=O)N1 (stereo not drawn),inhibition,[1],79.1%
same,inhibition,[2],92.2% [at 19.8 µM]
O=C1C(=Cc2ccccc2[N+](=O)[O-])Cc2ccccc21,inhibition,[1],68.5%
same,inhibition,[2],106%
O=C(/C=C/c1cccc([N+](=O)[O-])c1)NC(=S)Nc1ccc(CN2CCOCC2)cc1,inhibition,[1],100%
same,inhibition,[2],112%
OCCN1CCN(c2ncnc3ccc(Br)cc23)CC1,inhibition,[1],95.4%
same,inhibition,[2],107%
Cc1c(C(=O)OCC(C)C)[nH]c2c1C(=O)CC(c1ccco1)C2 (stereo not drawn),inhibition,[1],97.4%
same,inhibition,[2],61.5%
COc1cccc(NC(=O)CN(C)CC(=O)Nc2ccc(C)c([N+](=O)[O-])c2)c1,inhibition,[1],80.7%
same,inhibition,[2],101%
COc1ccc(CN(CCC(c2ccc(F)cc2)C2CCOC(C)(C)C2)C(=O)c2ccco2)cc1 (stereo not drawn),inhibition,[1],105%
same,inhibition,[2],111%
COc1ccc(C2CNC(=O)C2)cc1OC1CCCC1 (stereo not drawn),inhibition,[1],84.8%
same,inhibition,[2],81.6%
Cc1cccc(N=c2oc3cc(O)ccc3cc2C(N)=O)c1,inhibition,[1],87.7%
same,inhibition,[2],80%
C[C@@H](NC(=O)c1coc(=O)c(Br)c1)c1ccccc1,inhibition,[1],77.6%
same,inhibition,[2],99.8% [at 19.8 µM]
Cc1ccc(S(=O)(=O)Nc2ccc3cc([N+](=O)[O-])ccc3c2[N+](=O)[O-])cc1,inhibition,[1],109%
same,inhibition,[2],101%
CN(c1cccc(Cl)c1)S(=O)(=O)c1cccc(C(=O)Nc2nc3ccccc3[nH]2)c1,inhibition,[1],102%
same,inhibition,[2],99.5%
CC1(C)CC(=O)C=C(NC2=CC3OC(c4ccccc4)OCC3OC2=O)C1 (stereo not drawn),inhibition,[1],103%
same,inhibition,[2],114%
O=C(c1ccc(O)c(Br)c1)c1cc(Br)ccc1O,inhibition,[1],105%
same,inhibition,[2],109%
COc1cccc(Nc2ncnc3ccc(Br)cc23)c1,inhibition,[1],119%
same,inhibition,[2],105%
O=C1CC(=O)OC(c2ccc([N+](=O)[O-])cc2)O1,inhibition,[1],101%
same,inhibition,[2],94.3%
